Hits are enriched below; roughly 10% of the tested compounds scored in any of these assays.
FLuc inh: Photinus pyralis luciferase inhibition. P08659. purified P. pyralis luciferase, luminescence, biochemical. Potency, µM (doses to about 115 µM), most hits filed as inhibitors. 2.5% of 76,000 active. AID 1347043; also: nearly all actives have a fitted effect of over 65% in size
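Inhibitors were tested against purified firefly luciferase in a biochemical, low-substrate format (both substrates at 10uM) and luminescence measured with a CCD imager.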
NIH3T3 tox: NIH 3T3 cell cytotoxicity | NIH 3T3 viability, CellTiter-Glo ATP luminescence, 48-72 h | Potency, µM (highest dose often 96.7 µM), actives largely listed as inhibitors | 4.3% of 94,000 active | AID 1345082; also: nearly all actives have a fitted effect of over 55% in size
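ATP-dependent luminescence (CellTiter-Glo) served as the viability signal for NIH 3T3 cells treated with compound for 48 or 72 hr at 37 °C.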
HEK293 tox: kills HEK 293 cells | Potency, µM (doses to about 115 µM), hits mostly inhibitors | 6.6% of 94,000 active | HEK 293 viability, ATP luminescence (CellTiter-Glo), 48-72 h; also: nearly all actives have a fitted effect of over 60% in size
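Viability of HEK 293 cells, plated at 250 cells/well, was judged by cellular ATP after compound treatment for 48 or 72 hr. Luminescence was imaged 10 min after CellTiter-Glo addition at room temperature.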
GPT2 inh: blocks human glutamate pyruvate transaminase 2 | Recombinant GPT2, coupled pyruvate oxidase/HRP Amplex Red fluorescence | Potency, µM (top dose mostly 57.7 µM), actives largely listed as inhibitors | 0.25% of 100,000 active; also: nearly all actives have a fitted effect of over 60% in size
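Inhibition is scored from Amplex Red fluorescence generated when pyruvate oxidase and HRP act on pyruvate released by GPT2. Reactions contain 10ng/uL enzyme, 250uM a-KG and 2mM L-alanine and run 30 min at room temperature.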
hNpr1 antagonist: human Npr1 receptor antagonism | 1.6% of 76,000 active | AID 1347048 | P16066 | Potency, µM (highest dose often 46.3 µM), hits mostly inhibitors | HEK293 hNpr1 GloSensor cGMP, ANP-stimulated luminescence; calls by dose curve; also: nearly all actives have a fitted effect of over 60% in size
Target sequence (P16066 whole entry, looked up): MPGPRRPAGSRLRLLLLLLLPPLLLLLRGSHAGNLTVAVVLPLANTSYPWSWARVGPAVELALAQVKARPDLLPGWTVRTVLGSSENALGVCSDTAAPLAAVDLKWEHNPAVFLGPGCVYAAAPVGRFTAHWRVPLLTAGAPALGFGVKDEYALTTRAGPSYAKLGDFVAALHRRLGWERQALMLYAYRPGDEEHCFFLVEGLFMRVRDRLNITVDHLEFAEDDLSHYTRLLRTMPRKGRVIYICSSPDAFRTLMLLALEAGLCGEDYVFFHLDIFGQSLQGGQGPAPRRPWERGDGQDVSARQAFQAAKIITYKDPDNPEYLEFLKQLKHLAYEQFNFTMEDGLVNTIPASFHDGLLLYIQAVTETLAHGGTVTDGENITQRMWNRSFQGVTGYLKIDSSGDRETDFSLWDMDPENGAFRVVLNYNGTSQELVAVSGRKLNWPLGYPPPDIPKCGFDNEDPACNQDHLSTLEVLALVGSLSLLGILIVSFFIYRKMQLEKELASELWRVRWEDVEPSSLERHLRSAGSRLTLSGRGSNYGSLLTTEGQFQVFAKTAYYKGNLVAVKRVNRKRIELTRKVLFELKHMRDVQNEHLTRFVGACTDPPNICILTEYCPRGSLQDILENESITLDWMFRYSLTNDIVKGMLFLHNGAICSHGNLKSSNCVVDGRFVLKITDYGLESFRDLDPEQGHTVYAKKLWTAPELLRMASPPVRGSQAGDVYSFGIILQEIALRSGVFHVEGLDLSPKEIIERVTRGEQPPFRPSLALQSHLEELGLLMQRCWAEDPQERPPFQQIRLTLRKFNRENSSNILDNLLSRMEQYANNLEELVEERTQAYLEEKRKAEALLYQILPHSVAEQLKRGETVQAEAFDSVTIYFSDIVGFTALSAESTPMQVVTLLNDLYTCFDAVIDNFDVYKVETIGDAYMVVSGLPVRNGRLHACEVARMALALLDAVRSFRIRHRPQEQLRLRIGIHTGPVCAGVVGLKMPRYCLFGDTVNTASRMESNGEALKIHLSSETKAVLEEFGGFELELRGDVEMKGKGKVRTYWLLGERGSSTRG
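Compound pre-incubated 30 min at room temperature on GloSensor-loaded HEK293 cells stably carrying hNpr1 and the pGS-40F cGMP biosensor. Stimulation uses hNppA at 0.1 nM final; luminescence is taken at baseline and 20 min post-agonist.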
Hits are given with their value; n = inactive; u = inconclusive; x = no result shown; [ ] = dose if it differs, or a comment. Unless noted, calls follow the shape of the dose curve; as a rule, active = well fitted curve in the direction sought with a large enough effect; inconclusive = small, poorly fitted or top-dose-only effect, or another doubt; inactive = no such curve, though single readings can be large; an effect the other way counts as inactive or inconclusive.

SMILES	FLuc inh	NIH3T3 tox	HEK293 tox	GPT2 inh	hNpr1 antagonist
CCOc1ccccc1C(=O)Nc1cccc(-c2nnc3n2CCCC3)c1	n	40µM	u	n	n
Cc1ccsc1CN1CC(Oc2ccccc2C(=O)NCc2ccccc2)C1	x	39.8µM	39.8µM	n	x
CCCc1ccc(CN2CC[C@@H]3[C@@H](CCC(=O)N3CCc3cnc[nH]3)C2)o1	n	n	u	n	n
OC(c1cccc(C(F)(F)F)c1)c1nc(Nc2ccccc2)n[nH]1 (centres undefined)	n	u	89.1µM	n	n
O=C(NC1CCCC1)N1CCC(C(=O)N2CCC(N3Cc4ccccc4C3=O)CC2)CC1	x	n	n	u	x
CN(C)CCNC(=O)c1nc2nc(-c3ccccc3)c(Nc3ccc(F)cc3)cc2n1C	n	u	56µM	n	n
O=C(c1ccsc1)N1CCC2(CC1)NC(=O)N(Cc1cccc(Cl)c1)C2=O	n	28.2µM	u	n	u
COc1ccc(Nc2ccnc(N3CCC(NC(=O)Nc4ccc(Cl)cc4)CC3)n2)cc1	x	32µM	20µM	n	x
CC(=O)NC1(C)CCCN(Cc2cccc(-c3cccc(F)c3)c2)C1 (centres undefined)	n	u	u	n	n
CC1(COc2ccccc2)COc2ccc(C(=O)N3CCN(c4ccccn4)CC3)cc2N1 (centres undefined)	n	u	u	n	n
COc1ccc(CC(=O)N2Cc3ccccc3CC3(CCN(CC4CCNC4)C3)C2)cc1 (centres undefined)	x	u	u	n	x
CNc1ccc(-c2noc([C@@H]3CCCN3Cc3cnc4ccccc4c3)n2)cn1	n	u	u	n	n
Cc1ccc(C2Cn3cnc(C(=O)N4CCC(C(=O)NC(C)c5ccccc5)CC4)c3CO2)cc1 (centres undefined)	28µM	n	n	n	n
COc1ccc(C(=O)N2CCC(C(=O)N3CCC(c4nc5ncccc5[nH]4)CC3)C2)cc1 (centres undefined)	x	n	n	n	x
Cc1cc(CNC(=O)c2ccncc2)c2[nH]c(-c3ccccc3)c(C)c2c1	u	32µM	14µM	n[11.5 µM]	11µM
O=C1[C@@H]2C[C@@H](CN2C2CCCC2)Oc2ccccc2N1Cc1ccccc1	n	u	100µM	n	n
CC1=NS(=O)(=O)N(Cc2ccccc2)C=C1C(=O)OCc1nc(-c2cccs2)no1	n	u	u	n	n
N#Cc1ccc(CN2CCC[C@H]2c2nc(-c3ccnc(N4CCOCC4)c3)no2)cc1	n	n	u	n	u
O=C(C1CCCC1)N1CC2(CCNC2)OCc2ccccc21 (centres undefined)	x	n	n	n	x
Nc1cccn2nc(-c3cccnc3)nc12	u	n	n	u	n
OC1CCC(NCc2ccc(-c3cnc4c(OCc5ccccc5)nccn34)cc2)CC1 (centres undefined)	n	22µM	50µM	n	n
O=C(NCc1cccs1)c1noc(-c2ccc(F)cc2)n1	u	u	u	n	n
Clc1ccc(-c2ccc(CN3CC[C@H]4CC[C@@H](C3)N4)o2)cc1	u	28µM	28µM	n	n
CN(C)C(=O)N1CCC2(CC1)CC(c1cccc(C(F)(F)F)c1)=NO2	x	u	45µM	x	x
Cc1ccccc1NC(=O)c1cc2n(n1)CC(c1ccc(Cl)cc1)OC2 (centres undefined)	n	u	u	n	u
SMILES	FLuc inh	NIH3T3 tox	HEK293 tox	GPT2 inh	hNpr1 antagonist
O=C(NC1CCCCC1)N[C@H]1[C@H](O)[C@@H](N2CCC(Cc3ccccc3)CC2)[C@@H]2OC[C@H]1O2	n	u	u	n	n
CN1c2cc(C(=O)Nc3cccc(OC(F)(F)F)c3)ccc2C(=O)N2CCCC21 (centres undefined)	n	35µM	u	n	n
CC(C)(O)C#Cc1ccc(C(=O)N2CC(=O)N(C3CCCCC3)CC(OCc3cccnc3)C2)o1 (centres undefined)	n	n	n	n	n
COc1ccc(-c2cc3nc4c(c(=O)n3[nH]2)CCN(C(=O)COc2ccccc2C)C4)cc1	14.1µM	n	n	n	n
CCCCc1cc(C[C@H]2CNCC[C@H]2CC(=O)N(C)Cc2ccccc2)no1	n	u	100µM	n	n
COc1ccc(CNC(=O)C2CCCCN2Cc2ccc(-c3ccccc3OC)cc2)cc1OC (centres undefined)	x	u	32µM	x	x
CCOC(=O)N1CCC(COc2ccc3c(cnn3CC[S+](C)(=O)[O-])c2)CC1	u	79.4µM	u	n	u
